Records with an inconclusive call do not appear. Activity calls are given as the source filed them. How the source made its calls, unless noted: active means hit-call score of the fitted dose curve at least 0.9, where 1 is the maximum; inactive means score below 0.9.
Tests used:
[1] = CCTE_Shafer_MEA_dev_mutual_information_norm: CCTE's Neural Network Formation Assay for Mutual Information Normalization, Shafer Lab (AID 2284091);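 further: mutual information between electrodes summarised as area under curve across four recording days; potency is for a decrease in mutual information relative to DMSO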
In short: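 Exposure of primary rat cortical neurons began at plating and ran to DIV 12, with full media and treatment renewal after DIV 5 and 9 recordings. Mutual information AUC (DIV 5–12) was analysed for loss versus DMSO.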

[2] = CCTE_Shafer_MEA_dev_correlation_coefficient_mean: CCTE's Neural Network Formation Assay for Mean Correlation Coefficient, Shafer Lab (AID 2284093);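 further: well mean pairwise spike train correlation integrated as AUC over recording days 5 to 12; potency fitted for loss of correlation relative to DMSO vehicle wells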
In short: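 Primary rat cortical neurons on PEI-coated 48-well MEA plates (16 electrodes/well) were exposed from plating day 0 through DIV12, with compound renewed at DIV5 and 9. Pairwise spike correlations were averaged per well; trapezoidal AUC across DIV5, 7, 9, 12.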

[3] = IUF_NPC1b_proliferation_BrdU_72hr: Leibniz Research Institute for Environmental Medicine (IUF) 72-hour Neural Progenitor Cell Bromodeoxyuridine (BrdU) Proliferation Assay (NPC1b) (AID 2284207)
In short: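 Neural progenitor spheres of human fetal origin are treated for three days; BrdU added for the last 16 h is quantified by luminescence ELISA, with DMSO as baseline and EGF/FGF omission as positive control.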

[4] = IUF_NPC1a_proliferation_area_72hr: Leibniz Research Institute for Environmental Medicine (IUF) 72-hour Neural Progenitor Cell Proliferation Area Assay (NPC1a) (AID 2284208)
In short: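 Single 0.25–0.35 mm human fetal neural progenitor spheres in proliferation medium with EGF and FGF, exposed 72 h from plating without renewal at 37C, pH 7.2-7.6. Sphere area growth measured by automated phase-contrast imaging, relative to DMSO.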

[5] = CCTE_Mundy_HCI_Cortical_Synap_Neur_Matur_NeuriteSpotCountPerNeuriteLength: CCTE's Synaptogenesis and Neurite Maturation Assay in rat cortical cells for Neurite Spot Count per Neurite Length, Mundy Lab (AID 2284210)
In short: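 Neurite-associated synapse density (synaptophysin puncta per unit neurite length) is measured by fluorescence high-content imaging in rat cortical cultures treated from DIV 7 and fixed at DIV 12, with DMSO as negative control.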

[6] = CCTE_Mundy_HCI_Cortical_NOG_NeuriteCount: CCTE's Neurite Outgrowth Assay in rat cortical cells for Neurite Count, Mundy Lab (AID 2284212);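 further: cells fixed about two days after chemical exposure began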
In short: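 Rat cortical primary cells; compound added 2 h post-plating, 1/10 dilution of working solution. Anti-betaIII-tubulin/AF488 ICC; ArrayScan neurite count vs DMSO.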

[7] = CCTE_Mundy_HCI_Cortical_NOG_NeuriteLength: CCTE's Neurite Outgrowth Assay in rat cortical cells for Neurite Length, Mundy Lab (AID 2284213)
In short: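 First, rat primary cortical cells were plated and, 2 h later, given test chemical as a 1/10 dilution. Finally, βIII-tubulin immunostaining enabled automated imaging of neurite length.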

[8] = CCTE_Mundy_HCI_Cortical_Synap_Neur_Matur_NeuriteSpotCountPerNeuron: CCTE's Synaptogenesis and Neurite Maturation Assay in rat cortical cells for Neurite Spot Count per Neuron Count, Mundy Lab (AID 2284215)
In short: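 Rat primary cortical cultures given AraC at DIV 5, dosed from DIV 7 to DIV 12 with media change. Fixed, stained for MAP2, synaptophysin and Hoechst; neurite-associated synaptophysin puncta per neuron quantified by high-content imaging versus DMSO.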

[9] = CCTE_Mundy_HCI_Cortical_Synap_Neur_Matur_SynapseCount: CCTE's Synaptogenesis and Neurite Maturation Assay in rat cortical cells for Synapse Count, Mundy Lab (AID 2284218)
In short: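 Endpoint: synapses/neuron by HCI (synaptophysin puncta on MAP2-labelled neurites, Hoechst nuclei). Rat primary cortical cells, AraC DIV 5, dosed DIV 7, fixed DIV 12; DMSO negative control.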

[10] = CCTE_Mundy_HCI_Cortical_Synap_Neur_Matur_NeuriteCount: CCTE's Synaptogenesis and Neurite Maturation Assay in rat cortical cells for Neurite Count, Mundy Lab (AID 2284222);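 further: exposure from day 7 to day 12 in vitro with readout at day 12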
In short: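 Rat cortical neurons, 96-well; AraC DIV 5; chemical + media change DIV 7; end DIV 12. Fix PFA/Hoechst, anti-MAP2 + anti-synaptophysin IF. HCI neurite count vs DMSO baseline.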

[11] = CCTE_Mundy_HCI_Cortical_Synap_Neur_Matur_CellBodySpotCount: CCTE's Synaptogenesis and Neurite Maturation Assay in rat cortical cells for Cell Body Spot Count, Mundy Lab (AID 2284223)
In short: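 Primary rat cortical cultures, AraC added at DIV 5; dosed DIV 7 through DIV 12 […]. Fixed, stained for MAP2 and synaptophysin with Hoechst; cell body-associated synaptophysin puncta per neuron counted by high-content imaging, loss vs DMSO.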

[12] = CCTE_Mundy_HCI_hNP1_Pro_ResponderAvgInten: CCTE's Proliferation Assay in human neuroprogenitor cells, Mundy Lab (AID 2284224; active means hit-call score of the fitted dose curve at least 0.9, where 1 is the maximum;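 further: human neural progenitor cells hNP1 derived from WA09 embryonic stem cells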)
In short: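 Human neuroprogenitors (hNP1, WA09 lineage) receive test chemical after 40 to 44 hours of attachment. A four-hour BrdU pulse begins twenty hours later, followed by fixation and high content imaging; signal is referenced to DMSO controls.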

[13] = CCTE_Mundy_HCI_hNP1_Casp3_7: CCTE's Caspase-Glo 3/7 Assay in human neuroprogenitor cells for Apoptosis, Mundy Lab (AID 2284240)
In short: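 Neuroepithelial-lineage stem cells from WA09 embryonic cells were treated with chemicals after 40–44 h of culture. Twenty-four hours later, caspase-3/7 activation was detected luminescently after a 30 min room-temperature reagent step, with DMSO as baseline.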

[14] = CCTE_Mundy_HCI_hNP1_CellTiter: CCTE's Cell Titer-Glo 2 Assay in human neuroprogenitor cells for Viability, Mundy Lab (AID 2284241; active means hit-call score of the fitted dose curve at least 0.9, where 1 is the maximum)
In short: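 Measures ATP content in human neural progenitors derived from WA09 embryonic cells. Read-out at 26.5 hours after dosing, with DMSO serving as the negative control and baseline.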

[15] = IUF_NPC2c_oligodendrocyte_migration_120hr: Leibniz Research Institute for Environmental Medicine (IUF) 120-hour Neural Progenitor Cell Migration Assay for Oligodendrocyte Migration (NPC2c) (AID 2284297);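 further: O4-positive oligodendrocyte migration distance divided by radial glia migration distance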
In short: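 Human fetal neural progenitor spheres (0.3 mm) are plated on poly-D-lysine/laminin in N2 differentiation medium and exposed for 120 h, with half-medium renewal at day 3. Oligodendrocyte (O4+) migration distance comes from ICC imaging, normalised to radial glia migration.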

[16] = IUF_NPC2a_radial_glia_migration_120hr: Leibniz Research Institute for Environmental Medicine (IUF) 120-hour Neural Progenitor Cell Migration Assay for Radial Glia Migration (NPC2a) (AID 2284298)
In short: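 Human fetal-cortex neural progenitor spheres (0.3 mm) plated on poly-D-lysine/laminin in N2 differentiation medium, exposed 120 h at 37C with half-medium renewal at day 3. Radial glia migration distance (um) measured from Hoechst-stained nuclei images; DMSO baseline.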

[17] = IUF_NPC2a_radial_glia_migration_72hr: Leibniz Research Institute for Environmental Medicine (IUF) 72-hour Neural Progenitor Cell Migration Assay for Radial Glia Migration (NPC2a) (AID 2284299)
In short: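 Spheres of human primary neural progenitors migrate on poly-D-lysine/laminin under compound exposure at 37C, 5% CO2. The 72 h radial glia migration distance comes from brightfield images, measured manually.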

[18] = IUF_NPC2b_neuronal_migration_120hr: Leibniz Research Institute for Environmental Medicine (IUF) 120-hour Neural Progenitor Cell Migration Assay for Neuron Migration (NPC2b) (AID 2284300)
In short: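 0.3 mm hNPC spheres on poly-D-lysine/laminin in N2 differentiation medium exposed 120 h, half-medium refresh day 3; 7 concentrations, DMSO max 0.1%. Neuron (TUBB3) distance from sphere core by ICC imaging, normalised to radial glia migration.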

[19] = IUF_NPC3_neuronal_differentiation_120hr: Leibniz Research Institute for Environmental Medicine (IUF) 120-hour Neuronal Differentiation Assay (NPC3) (AID 2284301)
In short: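 Neuronal differentiation of primary human neural progenitors measured by high-content imaging: percent TUBB3+ of Hoechst+ nuclei within migrated area at 120 h, seven-point serial dilution plus solvent control, gain or loss relative to DMSO.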

[20] = IUF_NPC4_neurite_length_120hr: Leibniz Research Institute for Environmental Medicine (IUF) 120-hour Neuronal Morphology Assay for Neurite Length (NPC4) (AID 2284302)
In short: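 Neurons from differentiating human fetal neural progenitor spheres are scored for average neurite length after five days of compound exposure. Fitting uses DMSO as negative control.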

[21] = IUF_NPC5_oligodendrocyte_differentiation_120hr: Leibniz Research Institute for Environmental Medicine (IUF) 120-hour Oligodendrocyte Differentiation Assay (NPC5) (AID 2284304; active means hit-call score of the fitted dose curve at least 0.9, where 1 is the maximum;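 further: primary human fetal neural progenitor spheres plated to migrate and differentiate; share of O4-positive cells among Hoechst nuclei found by CNN image analysis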)
In short: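 Human fetal neural progenitor spheres (0.3 mm) plated on poly-D-lysine/laminin in N2 differentiation medium and exposed for 120 h at 7 concentrations, with half-medium renewal at day 3. O4-positive cells identified by CNN, expressed as percent of Hoechst nuclei.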

[22] = IUF_NPC2-5_cytotoxicity_72hr: Cytotoxicity Assessment at 72 hours in the Leibniz Research Institute for Environmental Medicine (IUF) Neural Progenitor Cell Migration and Differentiation Assay for Cytotoxicity (NPC2-5) (AID 2284306; active means hit-call score of the fitted dose curve at least 0.9, where 1 is the maximum;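 further: LDH release into supernatant measured by resorufin fluorescence marking membrane damage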)
In short: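 Primary human neural progenitor spheres migrate and differentiate on laminin. Compound is present from the start of differentiation, with DMSO kept at or below 0.1%. At 72 h, supernatant LDH is quantified fluorometrically, with values fitted in the positive direction.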

[23] = IUF_NPC2-5_cytotoxicity_120hr: Cytotoxicity Assessment at 120 hours in the Leibniz Research Institute for Environmental Medicine (IUF) Neural Progenitor Cell Migration and Differentiation Assay (NPC2-5) (AID 2284307; active means hit-call score of the fitted dose curve at least 0.9, where 1 is the maximum)
In short: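 Human fetal (GW 16-19) neural progenitor spheres (0.3 mm) plated on poly-D-lysine/laminin in N2 differentiation medium, exposed 120 h with half-medium renewal at day 3; 7 concentrations plus solvent control, DMSO ≤0.1%. LDH release in supernatant read by resorufin fluorescence.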

[24] = IUF_NPC2-5_cell_number_120hr: Cell Number Assessment at 120 hours in the Leibniz Research Institute for Environmental Medicine (IUF) Neural Progenitor Cell Migration and Differentiation Assay (NPC2-5) (AID 2284308);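 further: count of Hoechst-stained nuclei in migration zone around plated human neural progenitor spheres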
In short: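 Human fetal neural progenitor spheres (0.3 mm) plated on poly-D-lysine/laminin in N2 differentiation medium, exposed five days across 7 concentrations with half-medium refresh at day 3. Hoechst-positive nuclei counted in migration area at 120 h, relative to DMSO.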

[25] = IUF_NPC2-5_viability_120hr: Viability Assessment at 120 hours in the Leibniz Research Institute for Environmental Medicine (IUF) Neural Progenitor Cell Migration and Differentiation Assay (NPC2-5) (AID 2284312)
In short: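 Human fetal (GW 16-19) neural progenitor spheres of 0.3 mm were plated on poly-D-lysine/laminin in N2 differentiation medium and exposed from day 0 for 120 h, with half-medium refresh at day 3. Viability was read as alamar blue resazurin-to-resorufin fluorescence against DMSO.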

[26] = IUF_NPC1_cytotoxicity_72hr: Cytotoxicity Assessment at 72 hours in the Leibniz Research Institute for Environmental Medicine (IUF) Neural Progenitor Cell Proliferation Assay (NPC1) (AID 2284332; active means hit-call score of the fitted dose curve at least 0.9, where 1 is the maximum;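 further: rising LDH signal means more cytotoxicity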)
In short: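 Readout is fluorescence from LDH-dependent resazurin conversion, sampled from culture medium after compound contact lasting 72 h. Each well holds one 0.25-0.35 mm human progenitor sphere kept at 37C, 5% CO2 with EGF and FGF.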

[27] = CCTE_Mundy_HCI_iCellGluta_NOG_NeuronCount: CCTE's Neurite Outgrowth Assay in iCellGluta cells for Neuron Count, Mundy Lab (AID 2284340; active means hit-call score of the fitted dose curve at least 0.9, where 1 is the maximum;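 further: cells fixed about 48 h after compound addition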)
In short: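 Neuron count read by automated high-content imaging of Hoechst 33342 and betaIII-tubulin/Alexa Fluor-488 labelling in human iPSC glutamatergic neurons. Activity fitted relative to DMSO.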

[28] = CCTE_Mundy_HCI_iCellGluta_NOG_NeuriteCount: CCTE's Neurite Outgrowth Assay in iCellGluta cells for Neurite Count, Mundy Lab (AID 2284342; active means hit-call score of the fitted dose curve at least 0.9, where 1 is the maximum;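 further: chemical exposure about 48 hours starting 2 hours after plating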)

Measured: AC50

CC1(C)[C@@H](C=C(Cl)Cl)[C@@H]1C(=O)O[C@@H](C#N)c1ccc(F)c(Oc2ccccc2)c1
active: [1] 2.39 µM | [2] 5.16 µM
inactive: all other assays above

— PubChem BioAssay (EPA / NIEHS)
